Source: PubChem BioAssay
FMDV antiviral: High Throughput Screening for Foot and Mouth Disease Virus Antivirals. FMDV antiviral cell-based qHTS. Potency, µM (top dose mostly 57.9 µM), without a hit: at the highest dose activity change, negative = inhibition, most hits filed as inhibitors. 410,000 compounds, 1.2% hits. AID 1159524, 2015; calls by dose curve; tested in HEK293T cells; note: read-out not given here; potency is the fitted concentration of half-maximal effect; nearly all actives have a fitted effect of over 45% in size
HCMV inh: qHTS Assay for inhibitors of the human cytomegalovirus (HCMV). 410,000 compounds, 4.5% hits. AID 1259415, 2018. HFF cells, HCMV-luciferase reporter, 72 h; stronger effect = lower value. activity change, negative = inhibition, % at 57.5 µM; in the data active = activity change below about -60%; inconclusive = no clear call, values can overlap the other calls; inactive = above about -39%
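Human foreskin fibroblasts infected with luciferase-reporter HCMV at MOI 1 PFU/cell, compounds at two doses. Luciferase measured 72 h post infection; normalized to buffer-only basal and Salinomycin (10uM) controls.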
HCV inh: qHTS Assay for Inhibitors of Hepatitis C Virus (HCV); Huh7.5.1 HCVcc-Cre infection, luciferase reporter, 44 h; Potency, µM (top dose mostly 41.8 µM), without a hit: top-dose activity change, negative = inhibition, hits mostly inhibitors; 340,000 compounds, 3.4% hits; note: potency is the fitted concentration of half-maximal effect
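Cells seeded at 1,000/well and cultured 4 h, then compounds added followed by HCVcc-Cre virus (~0.5 moi). After 44 h further culture, luciferase substrate was added, plates held 15 min at room temperature, and luminescence read for 15 sec.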
Vaccinia Venus: qHTS for Stage-Specific Inhibitors of Vaccinia Orthopoxvirus: Venus Reporter Primary qHTS; Vaccinia virus Venus reporter expression, fluorescence; Potency, µM (highest dose often 36.5 µM), for the others: top-dose activity change, negative = inhibition, hits mostly inhibitors; 330,000 compounds, 0.46% hits; AID 720580, 2013; calls by dose curve; tested in A549 cells; note: potency is the fitted concentration of half-maximal effect; nearly all actives have a fitted effect of over 30% in size
VACV mCherry inh: qHTS for Stage-Specific Inhibitors of Vaccinia Orthopoxvirus: mCherry Reporter Primary qHTS. Vaccinia virus mCherry reporter infection, fluorescence. Potency, µM (top dose mostly 36.5 µM), without a hit: top-dose activity change, negative = inhibition, most hits filed as inhibitors. 310,000 compounds, 0.63% hits. AID 720579, 2013; calls by dose curve; tested in A549 cells; note: potency is the fitted concentration of half-maximal effect; nearly all actives have a fitted effect of over 35% in size
Sm TGR inh: qHTS Assay for the Inhibitors of Schistosoma Mansoni Peroxiredoxins; Schistosoma mansoni thioredoxin glutathione reductase (TGR), Q962Y6; 360,000 compounds, 3% hits; purified TGR, DTNB reduction, TNB absorbance 405 nm; Potency, µM (highest dose often 114 µM), inactives show at the top dose activity change, negative = inhibition, usual class: inhibitors; note: potency is the fitted concentration of half-maximal effect; nearly all actives have a fitted effect of over 60% in size
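Kinetic colorimetric format: TGR-catalysed, NADPH-driven DTNB reduction monitored via TNB absorbance. Enzyme dispensed at 20 nM; compound exposure 15 min at room temperature before reaction start.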
Starred values were filed as active, the others as inactive; i = inactive; ? = inconclusive; / = no result given. Sampled rows, rich in hits. Any-hit rate of the full collection: about 9.3%. Unless noted, calls come from the whole dose curve; as a rule, active = well fitted curve in the direction sought with a large enough effect; inconclusive = small, poorly fitted or top-dose-only effect, or another doubt; inactive = no such curve, though single readings can be large; an effect the other way counts as inactive or inconclusive. % is set by controls: 0 for no effect and ±100 for the full control effect.

SMILES | FMDV antiviral | HCMV inh | HCV inh | Vaccinia Venus | VACV mCherry inh | Sm TGR inh
COC(=O)C1CN(C(=O)c2cccc(OC(F)F)c2)c2ccccc2O1 (centres undefined) | -17% | 73 | 1% | 5% | 12% | -1%
Oc1ccc(C[C@H]2CNCCN2CCCCC2CCCCC2)cc1 | -27% | ? | ? | 11µM* | ? | 0%
COc1ccccc1CCNC(=O)C(=O)NCC(c1cccs1)S(=O)(=O)c1ccc(F)cc1 (centres undefined) | ? | -18 | / | -13% | -23% | -1%
O=C(NC(=S)Nc1ccccc1O)c1cncc(Br)c1 | 31% | ? | -6% | ? | 14µM* | /
CCOC(=O)c1c(NC(=O)COC)sc(C(C)=O)c1C | 0% | 61 | 28µM* | -11% | -19% | 4%
Cc1ccc(CN2CC=CCS2(=O)=O)cc1 | / | -13 | / | / | / | /
CCC(C)NC(=S)Nc1ccc2nc(N3CCOCC3)cc(C)c2c1 (centres undefined) | 3% | ? | 11µM* | / | / | 0%
CN(CCO)c1cccc2c1S(=O)(=O)N[C@@H](Cc1ccccc1)CO2 | -5% | -1 | / | 1% | 9% | /
Cc1cccc(C)c1OCc1cc(C(=O)N2CCC(c3ccncc3)CC2)no1 | -4% | ? | 7.9µM* | -20% | -16% | -21%
CCCCCOC(=O)Nc1ccc(S(=O)(=O)Nc2cccc([N+](=O)[O-])c2)cc1 | 2% | -31 | ? | -18% | -25% | -7%
O=C(CN(c1ccccc1Cl)S(=O)(=O)c1ccccc1)N/N=C/c1ccccc1C(=O)O | 7% | -63* | 17% | -15% | -6% | -1%
CCCCNC(=O)C1CCCN1C(=O)NC1CCCCC1 (centres undefined) | 18% | 48 | 9% | / | / | 2%
COc1ccc(CCNC(=S)Nc2ccc(OC)cc2)cc1 | -6% | -66* | -13% | / | / | -19%
O=C(CC(c1ccc(F)cc1)c1ccco1)N1CCOCC1 (centres undefined) | -9% | -38 | 16% | -13% | i | -12%
COc1ccc(NC(=O)c2ccc(Cl)nc2)cc1S(=O)(=O)N1CCOCC1 | -19% | 119 | ? | / | / | 1%
CC(=O)Nc1ccc(S(=O)(=O)N2CCN(C(=O)C3COc4ccccc4O3)CC2)cc1 (centres undefined) | ? | -33 | ? | -2% | -11% | 1%
COc1ccc(OC)c(C2CC(=O)c3c([nH]c(C(=O)OC(C)C)c3C)C2)c1 (centres undefined) | -5% | -70* | ? | / | / | 0%
CCn1c(SCC(=O)Nc2cc(C(C)(C)C)nn2-c2ccccc2)nnc1-c1cccs1 | 0% | -25 | 16µM* | -16% | i | -10%
CC1=NOC(=O)/C1=C\c1ccc(-c2ccc(Cl)c(C(=O)O)c2)o1 | 2% | 2 | 32% | 6% | -10% | -31%
Cc1cc(C)n(-c2nc3ccccc3c(=O)n2OCC#N)n1 | -15% | -89* | ? | ? | 2.5µM* | 5%
COc1ccc([C@H]2[C@@H](C#N)[C@H](C#N)N3CCCN23)cc1 | 0% | 16 | 4% | / | / | 8%
CN1CCN(c2nc(Nc3ccccc3)nc(N)c2[N+](=O)[O-])CC1 | -12% | -15 | 5% | -28% | -11% | -4%
c1cncc(C2Nc3cccc4cccc(c34)N2)c1 | 20% | 7 | 0% | -5% | ? | 8.9µM*
O=C(CCN1CCN(c2ccccc2)CC1)N/N=C/c1ccc([N+](=O)[O-])o1 | -22% | -18 | ? | ? | ? | 32µM*
CCCCn1c(=N)n(CCCOc2ccc(F)cc2)c2ccccc21 | ? | -67* | / | ? | ? | 5%
O=C(/C=C/c1ccc(OCCCF)cc1)Nc1ccnc(-c2ccncc2)n1 | 22µM* | ? | ? | -17% | -12% | -2%
C/C(=N/NC(=O)c1cc(C2CC2)[nH]n1)c1cccs1 | -74% | -34 | -11% | -17% | -4% | -21%
Cc1ccc(C(=O)NCCSCc2ccc(Cl)cc2Cl)cc1[N+](=O)[O-] | 2% | -21 | ? | -11% | -7% | -4%
